In paper PMC6664820, “Novel natural and synthetic inhibitors of solute carriers SGLT1 and SGLT2” (Pharmacology Research & Perspectives, 2019):
The whole screen tested about 1,900 compounds, of which about 40 (2%) showed an effect of 50% or more. What follows is part of a selection rich in strong results, with near analogues and random picks from the rest.

Target: human SGLT1 (hSGLT1) (human, UniProt P13866)
Assay: primary screen, percent of control activity; higher = less effect of the substance
Design: single well
Details: 50 µM
Summary of the method: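 Single-point screen at 50 µmol/L in CHO-hSGLT1 cells, with 160 µmol/L 1-NBD-glucose in glucose-free DMEM for 90 min at 37°C. Fluorescence from isopropanol extracts was calibrated, and CHO wild-type uptake was subtracted. Data are percent of uptake without compound.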

Chain of human SGLT1 (hSGLT1) (P13866 whole entry, looked up): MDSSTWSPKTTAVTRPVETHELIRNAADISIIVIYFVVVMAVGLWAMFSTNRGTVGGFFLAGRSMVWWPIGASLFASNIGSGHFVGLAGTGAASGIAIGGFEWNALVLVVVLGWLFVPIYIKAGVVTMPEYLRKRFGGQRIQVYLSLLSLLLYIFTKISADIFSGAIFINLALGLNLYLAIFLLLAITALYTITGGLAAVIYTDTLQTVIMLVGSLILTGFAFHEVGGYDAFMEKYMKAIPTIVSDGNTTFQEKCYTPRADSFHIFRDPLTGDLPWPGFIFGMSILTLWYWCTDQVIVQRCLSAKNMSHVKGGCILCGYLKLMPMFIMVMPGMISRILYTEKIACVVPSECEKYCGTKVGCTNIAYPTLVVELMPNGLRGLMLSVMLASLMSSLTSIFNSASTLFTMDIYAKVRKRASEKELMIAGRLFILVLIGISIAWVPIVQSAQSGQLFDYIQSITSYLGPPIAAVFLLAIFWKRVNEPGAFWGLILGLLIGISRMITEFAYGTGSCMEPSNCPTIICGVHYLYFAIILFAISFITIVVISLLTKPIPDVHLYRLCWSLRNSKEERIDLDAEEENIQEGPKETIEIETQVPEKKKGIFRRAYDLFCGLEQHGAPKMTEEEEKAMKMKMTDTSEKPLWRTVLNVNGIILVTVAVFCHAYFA

SMILES | NORMALIZED SGLT1 ACTIVITY (%)
COC(=O)Nc1nc2ccc(S(=O)c3ccccc3)cc2[nH]1 (stereo not drawn) | 125
CC(C)=CCCC1(C)C=Cc2c(O)c3c(c(CC=C(C)C)c2O1)OC12C(=CC4CC1C(C)(C)OC2(C/C=C(/C)C(=O)O)C4O)C3=O (stereo not drawn) | 174
CCCCC[C@H]1C(=O)O[C@H](C)[C@H](NC(=O)c2cccc(NC=O)c2O)C(=O)O[C@@H](C)[C@@H]1OC(=O)CC(C)C | 220
C[N+](C)(C)CCCCCC[N+](C)(C)C.[Br-].[Br-] | 95
Cl.Cl.O=C(O)COCCN1CCN(C(c2ccccc2)c2ccc(Cl)cc2)CC1 (stereo not drawn) | 141
Cc1ccc2c(Cl)cc(Cl)c(O)c2n1 | 100
CC(=O)[O][Hg][c]1ccccc1 | 4
C=Cc1c(C)c2[n]3c1C=c1c(C)c(CC)c4[n]1[Cu]31[n]3c(c(C)c5c3C(=c3c(CCC(=O)[O-])c(C)c([n]31)=C2)C(C(=O)[O-])C5=O)C=4.[Na+].[Na+] (stereo not drawn) | 94
Cc1cc(O)c2c(c1)C(=O)c1cc(O)cc(O)c1C2=O | 118
Cl.OC(CCN1CCCCC1)(c1ccccc1)C1CCCCC1 (stereo not drawn) | 69
CC1(C)Oc2ccc3ccc(=O)oc3c2CC1O (stereo not drawn) | 159
CN[C@@H](C)[C@@H](O)c1ccccc1.Cl | 120
O=C(Cc1ccccc1)NO | 95
CC(C)=CCCC1(C)C=Cc2c(O)c3c(c(CC=C(C)C)c2O1)OC12C(=CCCC1C(C)(C)O[C@@]2(C/C=C(\C)C(=O)O)C(=O)O)C3=O (stereo partly drawn) | 39
Oc1c(Cl)cc(Cl)c(Cl)c1Cc1c(O)c(Cl)cc(Cl)c1Cl | -43
CCCCCCCCCN1C[C@H](O)[C@@H](O)[C@H](O)[C@H]1CO | 83.2
CC(=O)O[C@@H]1CC2C(C)(C)C(=O)C3OC3[C@]2(C)C2CC[C@@]3(C)[C@H](c4ccoc4)OC(=O)C4OC43[C@@]21C (stereo partly drawn) | 138
O=S(=O)(O)O.Oc1cccc2cccnc12 | 127
CC(C)=CCCC1(C)C=Cc2c(O)c3c(c(CC=C(C)C)c2O1)OC12C(=CC4CC1C(C)(C)OC2(C/C=C(/C)C(=O)O)C4=O)C3=O (stereo not drawn) | 163
O=[N+]([O-])c1ccc(O)c([N+](=O)[O-])c1 | 145
CCCCCCCCCCCCCCCCOP(=O)([O-])OCC[N+](C)(C)C | 79
COc1cc2ccc(=O)oc2c(O)c1O | 142
Cc1cccc(CN2CCN(C(c3ccccc3)c3ccc(Cl)cc3)CC2)c1.Cl.Cl (stereo not drawn) | 133
ClC1=C(Cl)C2(Cl)C3C(Cl)C=CC3C1(Cl)C2(Cl)Cl (stereo not drawn) | 57
